These results are taken from PubChem BioAssay (NCATS).

Assay [1] has as its target Glutathione peroxidase 1 (Homo sapiens) (UniProt P07203). Briefly: Primary qHTS Assay for Inhibitors of Recombinant Selenoprotein Glutathione Peroxidase 1 (GPX1) (AID 1845191). Further: nearly all actives have a fitted effect of over 65% in size. In outline:
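GR-coupled readout: NADPH consumption tracked by fluorescence, ex 340/em 450 nm, at t=0 and after 15 min at RT. Final mix 10 nM GPX1, 1 mM GSH, 0.5 mM CHP, 0.5 mM NADPH, 100 nM GR, 0.01% BSA, following 30 min enzyme–compound preincubation.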

Assay [2] has as its target Phospholipid hydroperoxide glutathione peroxidase GPX4 (Homo sapiens) (UniProt P36969). Briefly: Primary qHTS Assay for Inhibitors of Recombinant Selenoprotein Glutathione Peroxidase 4 (GPX4) (AID 1845192). Further: nearly all actives have a fitted effect of over 65% in size. On activity change, negative = inhibition: series mostly up to about 50 µM; on the % scale 0 is the no-effect control and ±100 the full control effect. Put shortly: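 Steps: GPX4 plus compound, 30 min RT; add GR/GSH/NADPH master mix; start with cumene hydroperoxide; read 340/450 nm fluorescence at 0 and 15 min. Finals were 200 nM GPX4, 1 mM GSH, 0.5 mM CHP, 0.5 mM NADPH, 100 nM GR.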
On the technique in general: In qHTS, concentration-response curves come from the screen itself.

Assay [3] has as its target Luciferin 4-monooxygenase (Photinus pyralis) (UniProt P08659). Briefly: Primary firefly luciferase (FLuc) qHTS assay for identification of artifact compounds. (AID 1845220). Further: nearly all actives have a fitted effect of over 60% in size.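 On activity change, negative = inhibition: series mostly up to about 54 µM; plate controls were DMSO vehicle for no effect and no enzyme for full effect.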 Put shortly: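 D-luciferin and ATP (10 uM each, final) in Tris acetate buffer pH 7.6 were incubated with compounds for 15 min at room temperature. The reaction was started with 10 nM Photinus pyralis luciferase and luminescence read after 5 min. Percent inhibition was fitted to a 4-parameter Hill equation.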

A short description of assay [4]: Primary fluorescence-based thiol-reactive (MSTI) qHTS assay for identification of artifact compounds. (AID 1845221). Further: nearly all actives have a fitted effect of over 65% in size. Further: potency means the concentration at half of the fitted maximal effect.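 On activity change, negative = thiol reactive: series mostly up to about 54 µM; thiol-reactive compounds lower the probe fluorescence signal.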 In outline: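 Probe: MSTI 4 uM, PBS pH 7.4, 2% DMSO. Incubation 1 h, RT, light-protected. Readout fluorescence 525/598 nm.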

A number with no mark means an inactive call. Inconclusive results are not listed. The source made the active and inactive calls. The call rests on the fitted dose curve; in most records, active means well fitted curve in the direction sought with a large enough effect; inconclusive means small, poorly fitted or top-dose-only effect, or another doubt; inactive means no such curve, though single readings can be large; an effect the other way counts as inactive or inconclusive. Where a SMILES comes first, the peptide text is derived from it. The star is where a group is joined. Cbz = O=C(OCc1ccccc1)*; CH2F = FC*

Glutathione peroxidase 1 (Homo sapiens), sequence (P07203 whole entry, looked up): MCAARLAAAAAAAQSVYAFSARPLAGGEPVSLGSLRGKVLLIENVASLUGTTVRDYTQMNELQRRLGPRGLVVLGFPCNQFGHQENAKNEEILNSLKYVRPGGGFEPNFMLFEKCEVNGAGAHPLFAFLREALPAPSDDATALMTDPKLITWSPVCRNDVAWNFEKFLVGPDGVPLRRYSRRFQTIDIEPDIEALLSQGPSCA
Phospholipid hydroperoxide glutathione peroxidase GPX4 (Homo sapiens), sequence (P36969 whole entry, looked up): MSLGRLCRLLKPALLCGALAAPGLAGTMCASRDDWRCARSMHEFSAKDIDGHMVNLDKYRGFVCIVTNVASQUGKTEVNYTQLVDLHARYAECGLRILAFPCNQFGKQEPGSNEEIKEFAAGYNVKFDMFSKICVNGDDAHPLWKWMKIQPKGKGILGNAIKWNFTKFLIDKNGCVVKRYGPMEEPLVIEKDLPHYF

Take `CC1(C)CC[C@]2(C(=O)O)[C@H](O)C[C@]3(C)C(=CCC4[C@@]5(C)CC[C@H](O[C@@H]6OC[C@@H](O)[C@H](O)[C@H]6O)[C@@](C)(C(=O)O)C5CC[C@]43C)[C@@H]2C1` (stereo partly drawn): the Potency result in assay [1], in assay [2], in assay [3] and in assay [4] was “inactive” in each case.

Regarding `COc1ccnc(CCc2nc3ncccc3[nH]2)c1`, the Potency result in assay [1], in assay [2], in assay [3] and in assay [4] was “inactive” throughout.

For the molecule `COC1CC(O[C@H]2CC[C@@]3(C)C(=CC[C@]4(O)C3[C@H](O)[C@@H](O)[C@]3(C)[C@@H]([C@H](C)O)CC[C@@]34O)C2)OC(C)C1OC1CC(OC)C(OC2CC(OC)C(OC3OC(C)C(OC4OC(CO)C(O)C(O)C4O)C(OC)C3O)C(C)O2)C(C)O1` (stereo partly drawn), the Potency entry in assay [1] and in assay [2] was “inactive” throughout. Also, the activity change, negative = inhibition in assay [3] is 1.06% [at 11.6 µM]. Moreover, the activity change, negative = thiol reactive in assay [4] is 43.2% [at 11.5 µM].

On to `C=CC(C)(O)CC/C=C(\C)C(=O)O[C@@H]1[C@@H](O)[C@H](OC(C)(C=C)CC/C=C(\C)C(=O)O)O[C@H](CO)[C@H]1OC(=O)/C(C)=C/CCC(C)(O)C=C` (stereo partly drawn), for which the Potency result in assay [1], in assay [2], in assay [3] and in assay [4] was “inactive” throughout.

Take `FC(F)(F)c1nnc2c(Sc3ccccc3)nc3ccc(Cl)cc3n12`: the Potency entry in assay [1], in assay [2], in assay [3] and in assay [4] was “inactive” each time.

`CC(=O)OC1CC2(C)C(CCC(C)C23Cc2c(O)cc4c(c2O3)CNC4=O)C(C)(C)C1O` (stereo not drawn): the Potency entry in assay [1], in assay [2], in assay [3] and in assay [4] was “inactive” throughout.

In the case of `CC1(C)C(=O)N2c3ccccc3C(O)(CC(C(=O)O)n3cnc4ccccc4c3=O)C2N1O` (stereo not drawn), the Potency result in assay [1], in assay [2], in assay [3] and in assay [4] was “inactive” in each case.

Take `CC(C)CC(=O)O[C@@H]1O[C@H](CO)[C@@H](O[C@H]2O[C@H](C)[C@@H](N[C@H]3C=C(CO)[C@@H](O[C@H]4O[C@H](CO)[C@@H](O[C@H]5O[C@H](CO)[C@@H](O[C@H]6O[C@H](CO)[C@@H](O)[C@H](O)[C@H]6O)[C@H](O)[C@H]5O)[C@H](O)[C@H]4O)[C@H](O)[C@H]3O)[C@H](O)[C@H]2O)[C@H](O)[C@H]1O`: the Potency entry in assay [1] and in assay [2] was “inactive” throughout. Also, in assay [3], the outcome is “inactive [at 11.6 µM]”. The activity change, negative = thiol reactive in assay [4] is 7.36% [at 11.5 µM].

Consider `O=C(/C=C/c1ccc(O)c(O)c1)O[C@H]1[C@H](OC2CCCCC2O)O[C@H](CO)[C@@H](O)[C@@H]1O` (stereo partly drawn), for which the Potency entry in assay [1], in assay [2] and in assay [3] was “inactive” throughout. Besides, the Potency in assay [4] is 2.07 µM (active).

With `COC(=O)C1C(c2ccc(O)cc2)C(C(=O)O)C1c1ccc(O)cc1` (stereo not drawn), the Potency entry in assay [1], in assay [2], in assay [3] and in assay [4] was “inactive” throughout.

Take `C=C1CCC2C(C)(C(=O)OC)CCCC2(C)C1CCC1=CCOC1=O` (stereo not drawn): the Potency entry in assay [1], in assay [2], in assay [3] and in assay [4] was “inactive” in each case.

Consider `Cc1ncc(Cl)cc1NCc1ccc(C(=O)NC(CC2CCCC2)C(=O)NC2CC2)s1` (stereo not drawn), for which the Potency entry in assay [1], in assay [2], in assay [3] and in assay [4] was “inactive” in each case.

`C/C(=C\CC[C@H](CO)[C@@H]1CC[C@]2(C)C3=C(CC[C@@]12C)[C@@]1(C)CCC(=O)C(C)(C)C1CC3)C(=O)O` (stereo partly drawn): the Potency result in assay [1], in assay [2], in assay [3] and in assay [4] was “inactive” each time.

On to `CCOC(=O)C1=C(N)Oc2ccc(Cl)cc2C1C(C#N)C(=O)OCC` (stereo not drawn), for which the Potency result in assay [1], in assay [2], in assay [3] and in assay [4] was “inactive” each time.

Consider `COC(=O)CC[C@H](NC(=O)[C@H](CC(C)C)NC(=O)OCc1ccccc1)C(=O)N[C@@H](Cc1cnc[nH]1)C(=O)N[C@@H](CC(=O)OC)C(=O)CF` (Cbz-LE(OMe)HD(OMe)-CH2F), for which the Potency entry in assay [1] and in assay [2] was “inactive” each time. The activity change, negative = inhibition in assay [3] was 1.89% [at 11.6 µM]. Moreover, in assay [4], the activity change, negative = thiol reactive was 12.6% [at 11.5 µM].

`CCC(C)C(N)C(=O)NCCN1CCOCC1` (stereo not drawn): the Potency entry in assay [1], in assay [2], in assay [3] and in assay [4] was “inactive” throughout.

For the molecule `CCC/C=C1\OC(=O)C2=C1CCC(O)C2O` (stereo not drawn), the Potency result in assay [1], in assay [2], in assay [3] and in assay [4] was “inactive” in each case.

Consider `C=C1C2(C)CC3C4(C)OC(C5OC56C4=CC(=O)OC6(C)C)C3(C)C13C(=O)OC(C)C3(O)C2=O` (stereo not drawn), for which the Potency result in assay [1], in assay [2], in assay [3] and in assay [4] was “inactive” each time.

Consider `CC(=O)OC/C(=C/C(=O)O)CC[C@@H]1C(C)=CC(=O)[C@@H]2C(C)(C)CCC[C@@]12C`, for which the Potency entry in assay [1], in assay [2], in assay [3] and in assay [4] was “inactive” each time.

With `O=C(OCc1ccccc1O[C@@H]1O[C@H](CO)[C@@H](O)[C@H](O)[C@H]1O)C1(O)C=CCCC1O` (stereo partly drawn), the Potency result in assay [1], in assay [2] and in assay [3] was “inactive” throughout. Besides, in assay [4], the Potency was 5.82 µM (active).

On to `CC1(C)CCC[C@]2(C)C1CC=C(CO)[C@H]2CC/C(=C/CO)CO` (stereo partly drawn), for which the Potency result in assay [1], in assay [2], in assay [3] and in assay [4] was “inactive” each time.

Consider `CCC(=O)OCC(=O)[C@@]1(OC(=O)CC)[C@@H](C)C[C@H]2[C@@H]3CCC4=CC(=O)C=C[C@]4(C)[C@@]3(F)[C@@H](O)C[C@@]21C`, for which the Potency entry in assay [1], in assay [2], in assay [3] and in assay [4] was “inactive” throughout.

Regarding `C[C@@H]1CC2OC(=O)C3=C2C(CCC3O)[C@@]12C[C@@H](c1ccoc1)OC2=O` (stereo partly drawn), the Potency entry in assay [1], in assay [2], in assay [3] and in assay [4] was “inactive” in each case.

For `CC1CC2(O)OC(=O)C3=C2C(CCC3)[C@@]12C[C@@H](c1ccoc1)OC2=O` (stereo partly drawn), the Potency entry in assay [1], in assay [2] and in assay [3] was “inactive” throughout. For the same molecule, in assay [4], the Potency is 4.65 µM (active).

As for `CC(=O)OC1CCC2(C)C(CCC3(C)C2CC=C2C4CC(C)(C)CCC4(C)CCC23C)C1(C)C(=O)O` (stereo not drawn), the Potency result in assay [1], in assay [2], in assay [3] and in assay [4] was “inactive” in each case.

On to `CC1=CCC(O)C2(C)CCC3C(C)C(=O)OC3C12` (stereo not drawn), for which the Potency result in assay [1], in assay [2], in assay [3] and in assay [4] was “inactive” each time.

As to `C=C(CCO)C(=O)OCC1OCC(OC(=O)C(=C)CCO[C@@H]2O[C@H](CO)[C@@H](O)[C@H](O)[C@H]2O)C(O)C1O` (stereo partly drawn), the Potency result in assay [1], in assay [2], in assay [3] and in assay [4] was “inactive” throughout.
